Compounds without any hit were thinned out: in the full panel of roughly 79,000, 15% have a hit. Unmarked numbers belong to inactive results. The source made the active and inactive calls. No stated cut-off is given here; in the data, active means growth inhibition above about 70%; inactive means the rest.

Data on 40 compounds can be found in PubChem BioAssay (NCI).

The first assay can be described thus: NCI Yeast Anticancer Drug Screen. Data for the rad50 strain (AID 155).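 Further: 0% = growth of vehicle-only cultures of the same strain.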 The following applies: S. cerevisiae rad50 strain growth inhibition, active compounds read high; at 50.0 µM unless noted. A digest of the protocol:
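Vehicle-treated cultures provide the reference for the growth inhibition reported for compound-exposed, repair-deficient yeast.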
Consider `CNCCc1cn(C2OC(CO)C(O)C(O)C2O)cn1` (configuration not stated), for which the growth inhibition is -7.15%.

Turning to `COc1ccc2c(c1)[n+](=O)c(C(=O)C/C(=N/NC(=O)c1ccccc1O)C(=O)Nc1ccc(Cl)c(C(F)(F)F)c1)c(C)n2[O-]`, the growth inhibition is 25.1%. On the same count and under the same terms, for `Cc1ccc(N2CCC(O)C2)cc1` (configuration not stated) the value was -19.4%; for `CCC(=O)OC(CCC1CCCO1)CCC1CCCO1` (configuration not stated), 11.5%. Turning to `Cc1[nH]c(=O)cc2c1[nH]c1ccccc12`, the growth inhibition is -0.4%. For the compound `CCCOC(CCC(=O)NC(C)(C)C)CC(=O)NC(C)(C)C` (configuration not stated), the growth inhibition is 5.85%. As to `O=C(COCC(=O)N/N=C/C=C/c1ccccc1)N/N=C/C=C/c1ccccc1`, the growth inhibition is 7.7%.

As for `CC1CCCCN1Cc1ccccc1COC(=O)c1ccc([N+](=O)[O-])cc1Cl` (configuration not stated), the growth inhibition is 41.1%. Regarding `COC1C(OC(=O)c2ccc(C)[nH]2)C(O)C(Oc2ccc3c(O)c(NC(=O)c4c[nH]c(C(=O)Nc5c(O)c6ccc(OC7OC(C)(C)C(OC)C(OC(=O)c8ccc(C)[nH]8)C7O)c(C)c6oc5=O)c4C)c(=O)oc3c2C)OC1(C)C` (configuration not stated), the growth inhibition was 17%. Still for that read-out and setting: with `CCOCc1cccc2ccccc12` the figure was -13.6%. Regarding `CCOC(=O)C1=CC(C(=O)OCC)=C2C=CC=C3C=CC=C1N32`, the growth inhibition was 7.75%. For `O=C(c1cccs1)N(C(=S)N1CCN(c2ccccc2)CC1)C1CCCCC1`, the growth inhibition is -0.45%. Same read-out and setting: with `CC1CC(C)(O)C2C3(C)CCCC2(COC3=O)C12CCC1(CCOC1=O)O2` (configuration not stated) the figure was 0.9%; with `OCCCCC(O)CO` (configuration not stated), -2.55%. On the same count and under the same terms, with `Cc1cc[nH]c(=O)c1[N+](=O)[O-]` the figure was -12.3%; with `CC(C#N)C(=O)O` (configuration not stated), -3.55%. With `CCc1ccc2c(-c3ccccc3)c3c(-c4ccccc4)c4ccccc4c(-c4ccccc4)c3c(-c3ccccc3)c2c1`, the growth inhibition was 16.6%.

Regarding `O=C(O)c1cccc2c(=O)c3ccccc3oc12`, the growth inhibition is -13.9%.

For the compound `Cc1cccc(C)c1NC(=O)Nc1ccccc1C(N)=O`, the growth inhibition is 4.85%. As for `COc1ccc(C(=O)/C=C/N)c(OC)c1`, the growth inhibition was 17.3%. As to `O=C(O)C(F)(F)C(F)(F)C(F)(F)F`, the growth inhibition was 5.95%.

`O=C(O)NC(=O)c1cc([N+](=O)[O-])ccc1COC1CCCCO1` (configuration not stated): the growth inhibition is 5.95%. Take `O=C1CN(c2cccc(C(F)(F)F)c2)C(=O)CN1/N=C/c1ccc[nH]1`: the growth inhibition was -27.7%.

As for `Brc1cc(Br)cc(CN2CCOCC2)c1`, the growth inhibition was 34%. Regarding `Nn1c(NNC(=O)C(=O)Nc2cc(Cl)c(Cl)cc2Cl)n[nH]c1=S`, the growth inhibition was -6.05%. The same measure, in the same setting: for `COC(=O)C(Cc1ccc(N(C)C)cc1)(NC(=O)c1ccccc1)P(=O)(OC)OC` (configuration not stated) the value was -17.8%. Consider `N#CSC(C(=O)c1ccccc1)c1ccccc1` (configuration not stated), for which the growth inhibition was 94.2% (active).

A short description of a further assay: NCI Yeast Anticancer Drug Screen. Data for the mec2-1 strain (AID 157). The conditions noted are these: S. cerevisiae mec2-1 strain, active compounds read high; at 50.0 µM unless noted. The method in brief:
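Mutant yeast (mec2-1) grown with compound; growth inhibition relative to vehicle control reported.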
With `N#C/C(=C/c1ccccc1)c1ccccc1`, the growth inhibition is 12.6%.

As for `COc1ccc(/C(=N\NC(=S)NN)C(c2ccc(OC)cc2)C2C(=O)Oc3ccccc32)cc1` (configuration not stated), the growth inhibition was 5.85%. Still for that read-out and setting: with `O=C1CCCc2[nH]ccc21` the figure was -1.2%; with `C=C1CC2CC[C@@]34C[C@@H]5O[C@@H]6C(O[C@H]7CC[C@H](CC(=O)OC8[C@@H](C)C9OC%10C[C@]%11(C[C@@H]%12O[C@@]%13(C[C@@H](C)[C@@H]%12O%11)C[C@H](C)[C@@H]%11OC%12CC(C(O)CO)OC%12C[C@@H]%11O%13)OC%10CC9O[C@H]8C[C@H]8O[C@@H](CC[C@@H]1O2)C[C@@H](C)C8=C)O[C@@H]7[C@@H]6O3)C5O4` (some centres not stated), 74.6% (active); with `O=C(OC1C2C=COC(OC3OC(CO)C(O)C(O)C3O)C2C2(CO)OC12)c1ccc(O)cc1` (configuration not stated), -6.45%. Consider `CC1(C)N=C(N)N=C(N)N1c1ccc(N)cc1`, for which the growth inhibition was -3.8%. The same measure, in the same setting: for `CC1(C)OCC2OC3(c4nc(C#N)c(N)o4)OC(C)(C)OC3C2O1` (configuration not stated) the value was -7.05%; for `O=C(c1ccccc1)C(F)S(=O)(=O)O` (configuration not stated), -7.75%; for `O=C1OC(=O)C2C(Cl)C(Cl)C12` (configuration not stated), -7.2%. On the same count and under the same terms, with `CC(=O)[C@@]1(O)CC[C@H]2[C@@H]3CC[C@@H]4C[C@H](O)CC[C@]4(C)[C@H]3[C@H](O)C[C@@]21C` the figure was -3.7%; with `N#CSc1ccc(NN)cc1`, -2.05%. As to `O=S(=O)(Cc1nc2ccccc2[nH]1)Cc1nc2ccccc2[nH]1`, the growth inhibition is 4.25%. Consider `COc1ccc(NS(=O)(=O)c2ccc(NC(CNC(C)S(=O)(=O)O)S(=O)(=O)O)cc2)cc1` (configuration not stated), for which the growth inhibition is 5.75%. Same read-out and setting: with `CNCCc1cn(C2OC(CO)C(O)C(O)C2O)cn1` (configuration not stated) the figure was -17.6%. On to `COc1ccc2c(c1)[n+](=O)c(C(=O)C/C(=N/NC(=O)c1ccccc1O)C(=O)Nc1ccc(Cl)c(C(F)(F)F)c1)c(C)n2[O-]`, for which the growth inhibition is 9.4%. With `Cc1ccc(N2CCC(O)C2)cc1` (configuration not stated), the growth inhibition was -8.5%. On to `CCC(=O)OC(CCC1CCCO1)CCC1CCCO1` (configuration not stated), for which the growth inhibition was 12.2%. `Cc1[nH]c(=O)cc2c1[nH]c1ccccc12`: the growth inhibition is -6.7%. For the compound `CCCOC(CCC(=O)NC(C)(C)C)CC(=O)NC(C)(C)C` (configuration not stated), the growth inhibition was 5.45%. Still for that read-out and setting: for `O=C(COCC(=O)N/N=C/C=C/c1ccccc1)N/N=C/C=C/c1ccccc1` the value was -6.3%; for `CC1CCCCN1Cc1ccccc1COC(=O)c1ccc([N+](=O)[O-])cc1Cl` (configuration not stated), 30.4%; for `COC1C(OC(=O)c2ccc(C)[nH]2)C(O)C(Oc2ccc3c(O)c(NC(=O)c4c[nH]c(C(=O)Nc5c(O)c6ccc(OC7OC(C)(C)C(OC)C(OC(=O)c8ccc(C)[nH]8)C7O)c(C)c6oc5=O)c4C)c(=O)oc3c2C)OC1(C)C` (configuration not stated), 8.45%. With `CCOCc1cccc2ccccc12`, the growth inhibition is -33.9%. As for `CCOC(=O)C1=CC(C(=O)OCC)=C2C=CC=C3C=CC=C1N32`, the growth inhibition is 8.7%. Take `O=C(c1cccs1)N(C(=S)N1CCN(c2ccccc2)CC1)C1CCCCC1`: the growth inhibition was -5.9%. For `CC1CC(C)(O)C2C3(C)CCCC2(COC3=O)C12CCC1(CCOC1=O)O2` (configuration not stated), the growth inhibition was -23.5%. Turning to `OCCCCC(O)CO` (configuration not stated), the growth inhibition was -13.7%. The same measure, in the same setting: for `Cc1cc[nH]c(=O)c1[N+](=O)[O-]` the value was -10.8%.

With `CC(C#N)C(=O)O` (configuration not stated), the growth inhibition is -5.85%.

Regarding `CCc1ccc2c(-c3ccccc3)c3c(-c4ccccc4)c4ccccc4c(-c4ccccc4)c3c(-c3ccccc3)c2c1`, the growth inhibition is 7.3%. With `O=C(O)c1cccc2c(=O)c3ccccc3oc12`, the growth inhibition is -39.8%. Regarding `Cc1cccc(C)c1NC(=O)Nc1ccccc1C(N)=O`, the growth inhibition was 22.8%.

Turning to `COc1ccc(C(=O)/C=C/N)c(OC)c1`, the growth inhibition was -25.4%. For `O=C(O)C(F)(F)C(F)(F)C(F)(F)F`, the growth inhibition is -2.3%. On the same count and under the same terms, with `O=C(O)NC(=O)c1cc([N+](=O)[O-])ccc1COC1CCCCO1` (configuration not stated) the figure was -0.85%. For `O=C1CN(c2cccc(C(F)(F)F)c2)C(=O)CN1/N=C/c1ccc[nH]1`, the growth inhibition is -3.25%. On to `Brc1cc(Br)cc(CN2CCOCC2)c1`, for which the growth inhibition is 15.1%. For `Nn1c(NNC(=O)C(=O)Nc2cc(Cl)c(Cl)cc2Cl)n[nH]c1=S`, the growth inhibition is -16.1%. As to `COC(=O)C(Cc1ccc(N(C)C)cc1)(NC(=O)c1ccccc1)P(=O)(OC)OC` (configuration not stated), the growth inhibition was 10.8%. `N#CSC(C(=O)c1ccccc1)c1ccccc1` (configuration not stated): the growth inhibition was 60.6%.
